Data as given in PubChem BioAssay AID1069 (NMMLSC, 2008).
The source made the active and inactive calls.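 How the source made its calls: active means high combined rank on largest and smallest cell-count-weighted shift across three tests, rank score above 45, floors 50 and 25 (some results past the limit were not filed as active); inactive means the rest.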

Assay: LNCaP granularity increase inducers, single-point recheck – cell-based, side scatter shift, flow cytometry, confirmation (AID 1069);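 further: LNCaP human prostate cancer cells in low-serum medium with charcoal-stripped FBS; percent of cells with raised granularity gated so DMSO controls show 10%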
Conditions: LNCaP differentiation, 4 d, stronger effect = higher value

| Compound | side scatter shift (at 100 µM) | side scatter shift (side scatter shift, at 10 µM) [%] |
| --- | --- | --- |
| O=C(CCn1c(=O)[nH]c2ccccc2c1=O)NCCCN1CCN(c2cccc(Cl)c2)CC1 | 35.7% (inactive) | 11.1 |
| COc1ccc(CCNC(=O)C2CCN(Cc3nc(-c4cccc(Cl)c4)oc3C)CC2)cc1OC | 20% (inactive) | 12.2 |
| Cc1oc(-c2ccc(Cl)cc2)nc1CN1CCC(C(=O)NCc2ccco2)CC1 | 37.1% (inactive) | 9.6 |
| O=C(Cn1ccc2ccccc2c1=O)NCCC(=O)N1CCN(c2cccc(C(F)(F)F)c2)CC1 | 5.2% (inactive) | 2.4 |
| COc1ccc(Cc2nc(-c3ccc(-n4cccc4)cc3)no2)cc1OC | 23.5% (inactive) | 15.8 |
| COCCNC(=O)CC(NS(=O)(=O)c1ccc(NC(C)=O)cc1)C(C)C (centres undefined) | 6.3% (inactive) | 9.45 |
| CCN1CCCC1CNC(=O)c1cc2c(-c3ccc(Cl)cc3)nn(C)c2s1 (centres undefined) | 35.7% (active) | 56.7 |
| Cc1cc(O)c(-c2cc(C(=O)Nc3ccc(S(=O)(=O)N4CCOCC4)cc3)[nH]n2)cc1C | 5.6% (inactive) | 9.8 |
| CCn1c(=S)ccc2ccc(OC)cc21 | 12.9% (inactive) | 1.95 |
| Cc1ccc(NC(=O)N2CCCN(Cc3ccc(F)cc3)C2)cc1C | 15.4% (inactive) | 28.2 |
| Cn1c(C(=O)NCCCN2CCN(c3ccccc3F)CC2)cc2c(=O)n(C)c3ccccc3c21 | 20% (inactive) | 7.65 |
| COc1ccc(-c2oc3ncn(CCN4CCOCC4)c(=N)c3c2-c2ccc(OC)cc2)cc1 | 42.3% (inactive) | 19.7 |
| CCOC(=O)C1CCCN(C(=O)Cn2cccc2C(=O)c2ccccc2)C1 (centres undefined) | 6% (inactive) | 2.5 |
| Cc1ccccc1-c1nc(CN2CCC(C(=O)NCc3cccnc3)CC2)c(C)o1 | 36.9% (inactive) | 1.35 |
| COC(=O)c1cc(-c2ccccc2)sc1NC(=O)c1cc(C)on1 | 70% (inactive) | 13.2 |
| Cc1ccc(Oc2ccc(S(=O)(=O)N3CCOCC3)cc2C(N)=O)c(-n2nc3ccccc3n2)c1 | 20% (inactive) | 21.3 |
| CCc1ccc(CNC(=O)CN2C(=O)COc3ccccc32)cc1 | 9% (inactive) | 5.7 |
| O=C(Nc1cccc(Cl)c1)N1CCN(Cc2ccccc2)CC1 | 7.1% (inactive) | 10.2 |
| CCOC(=O)c1ccc(-c2n[nH]c(=O)c3ccccc23)cc1 | 10.7% (inactive) | 3.3 |

| Compound | side scatter shift (at 100 µM) | side scatter shift (side scatter shift, at 10 µM) [%] |
| --- | --- | --- |
| COC(=O)C1=C(C)N=c2s/c(=C/c3cccs3)c(=O)n2C1c1cccs1 (centres undefined) | 32.8% (inactive) | 12.7 |
| Cc1cccc(-c2nc(CN3CCCC(C(=O)NC4CCC(C)CC4)C3)c(C)o2)c1 (centres undefined) | 40% (inactive) | 5.9 |
| COc1ccc2c(c1)CCc1c(C(=O)Nc3cc(C)n(Cc4ccc(Cl)cc4)n3)noc1-2 | 37.2% (inactive) | 7.45 |
| O=C(NCCCN1CCN(c2ccccc2F)CC1)C1CCC(=O)N1C1CCCCC1 (centres undefined) | 8% (inactive) | 4.05 |
| Cc1oc(-c2ccccc2F)nc1CN1CCC(C(=O)NCc2cccs2)CC1 | 39.3% (inactive) | 6.3 |
| O=C(CCNC(=O)Cn1ccc2ccccc2c1=O)NCCCN1CCN(c2ccccc2F)CC1 | 35.7% (inactive) | 6.15 |
| Cc1ccc2c(c1)NC(=O)C(CC(=O)NCCCN1CCN(c3cc(Cl)ccc3C)CC1)O2 (centres undefined) | 0% (inactive) | 7.35 |
| N#CC(C(=O)c1ccco1)c1ccccn1 (centres undefined) | 2.5% (inactive) | 10.3 |
| CCS(=O)(=O)N1CCC(C(=O)NCCCN2CCN(c3ccccc3F)CC2)CC1 | 13.3% (inactive) | 12.6 |
| O=C(NCCCN1CCOCC1)c1cc2c(s1)CSC2 | 13.1% (inactive) | 9.2 |
| CN(C)c1ccc(-c2nn3c(-c4ccc(Cl)cc4Cl)nnc3s2)cc1 | 50% (inactive) | 4.15 |
| Cc1noc(C)c1S(=O)(=O)N1CCC(C(=O)NCCN2CCC(C)CC2)CC1 | 12.7% (inactive) | 4.95 |
| OCc1nc2ccccc2n1CCCOc1ccccc1 | 6.7% (inactive) | 5.1 |
| Oc1c(CN2CCCCC2)cc(COCc2ccccc2)c2cccnc12 | 5.7% (active) | 51.2 |
| COc1ccccc1N1CCN(c2nc3ccccc3nc2C(C#N)C(=O)OC(C)C)CC1 (centres undefined) | 78.2% (active) | 21.1 |
| COC(=O)CN1CCN(C(=O)c2ccc(F)cc2)c2ccccc2C1 | 12.5% (inactive) | 3.1 |
| O=C(NCCCN1CCN(c2cccc(Cl)c2)CC1)c1cccc(N2CCCC2=O)c1 | 50.5% (active) | 7.7 |
| Cc1oc(-c2ccc(Cl)cc2)nc1CN1CCCC(C(=O)NCc2ccccn2)C1 (centres undefined) | 26.5% (inactive) | 6.45 |
